Potency data for 40 molecules are collected here from PubChem BioAssay (Tox21).

The source made the active and inactive calls. Where a call stands in place of a potency, no number is given. Calls come from the whole dose curve; as a rule, active = well fitted cell-killing curve with a large enough effect in the repeat runs; inconclusive = weak or mixed curves, or effect the other way; inactive = flat fitted curve, though single readings scatter.

The nature of the assay: qHTS assay to identify small molecule HDAC inhibitors - cell viability counter screen (AID 1259365). Note: nearly all actives have a fitted effect of over 50% in size. The note with it: HCT-116 viability, CellTiter-Glo ATP luminescence, 2 h; series mostly up to 92.4 µM. From the text:
U.S. Tox21 Program National Center for Advancing Translational Sciences [NCATS] NIH Chemical Genomics Center [NCGC] U.S. Environmental Protection Agency [EPA] National Institutes of Environmental Health Sciences [NIEHS] National Toxicology Program [NTP] U.S. Food and Drug Administration [FDA] Tox21 Assay Overview: Histone deacetylases (HDACs) are a group of epigenetic enzymes that regulate gene expression by histone deacetylation. HDACs are capable of introducing epigenetic modifications and such aberrations contribute to the onset and progression of several human diseases, thus making HDACs a popular therapeutic target. For identifying endogenous class I/II HDAC inhibitors a homogenous, luminogenic HDAC I/II cell based assay was used to measure the relative activity of class I and II HDACs from cells. Wild type HCT-116 cells were used to screen Tox21 compound libraries for identifying class I/II HDAC inhibitors.
Tox21 Assay Protocol Summary: HCT-116 cells were dispensed at 1,500 per well in 5uL of culture medium into white solid bottom 1536-well plates (Greiner Bio-One, Monroe, NC) using a Multidrop Combi (Thermo Scientific, Waltham, MA) dispenser. The assay plates were incubated at 37 C and 5% CO2 for an overnight, and then 23nL of compounds dissolved in DMSO and positive control were transferred using a Pintool station (Wako, San Diego, CA). The assay plates were incubated at 37C and 5% CO2 for 2hr. After compound treatment, 4uL of CellTiter-Glo reagent (Promega Corporation, Madison, WI) was added to each well of the assay plates using Flying Reagent Dispenser (FRD, Aurora Discovery, San Diego, CA) and incubated the assay plates at room temperature for 30min. The luminescence signal was quantified using a ViewLux plate reader (Perkin Elmer, Shelton, CT).
For orientation: Quantitative high-throughput screening tests each substance at several concentrations.
`CC(C)Cc1ccc(CC(=O)O)cc1`: the Potency entry was “inactive”.

On to `O=C(C(=O)c1ccco1)c1ccco1`, for which the Potency result was “inactive”.

Regarding `Cc1ccc2c(c1[N+](=O)[O-])C(=O)c1ccccc1C2=O`, the Potency result is “inactive”.

With `O=NN(CCCl)C(=O)NCCCl`, the Potency entry is “inactive”.

In the case of `CCN(CC)C(=O)N1CCN(C)CC1`, the Potency result was “inactive”.

Regarding `COc1cc(OC)c2ccc(=O)oc2c1`, the Potency entry is “inactive”.

Regarding `COc1ccc(-c2cc(=S)ss2)cc1`, the Potency entry is “inactive”.

Take `NC(=O)CCCCC(N)=O`: the Potency result is “inactive”.

As for `Nc1nc2ccc(OC(F)(F)F)cc2s1`, the Potency result is “inactive”.

For the molecule `COC(=O)Nc1nc2ccc(C(=O)C3CC3)cc2[nH]1`, the Potency entry was “inactive”.

On to `CC1=CC[C@@]23C[C@@H]1C(C)(C)[C@@H]2CC[C@H]3C`, for which the Potency result is “inactive”.

Take `O=C(O)CNC(=O)c1ccccc1I`: the Potency result is “inactive”.

For the molecule `C=CC(=O)O`, the Potency result is “inactive”.

For the molecule `O=C(O)CO`, the Potency entry was “inactive”.

As to `COc1ccc(/C=C/C(=O)c2ccc(OC)cc2OC)cc1`, the Potency result was “inactive”.

As for `CCCCCCOC(=O)CCCCC`, the Potency result is “inactive”.

For `CCOC(=O)C(C)O` (stereo not given), the Potency entry is “inactive”.

For the molecule `Nc1nc(-c2ccc([N+](=O)[O-])cc2)cs1`, the Potency entry was “inactive”.

Take `O=C(O)c1ccc(O)cc1O`: the Potency result is “inactive”.

Regarding `CCCCCCCC/C=C\CCCCCCCC(=O)OCCO`, the Potency result is “inactive”.

`O=[N+]([O-])C1(Br)COCOC1`: the Potency result is “inactive”.

As for `CN(C)CC/C=C1\c2ccccc2Sc2ccc(Cl)cc21`, the Potency entry was “inactive”.

Take `CCN(CC)c1cccc(O)c1`: the Potency result was “inactive”.

For the molecule `CCCCCCCCCCCCCCCC(=O)OCC`, the Potency entry was “inactive”.

As to `CCCC(=O)OC(=O)CCC`, the Potency entry is “inactive”.

For `CC(C)CC(O)CC(C)C`, the Potency result was “inactive”.

On to `ClC1=C(Cl)C1(Cl)Cl`, for which the Potency result is “inactive”.

Regarding `Cc1ccc(Nc2c(F)cccc2Cl)c(CC(=O)O)c1`, the Potency result is “inactive”.

For the molecule `Nc1c(Cl)cc(Cl)cc1[N+](=O)[O-]`, the Potency entry was “inactive”.

Regarding `FC(F)(F)C(F)(F)C(F)(F)C(F)(F)CCI`, the Potency entry is “inactive”.

As for `CCN(CC)CCOc1ccccc1C(=O)CCc1ccccc1`, the Potency result is “inactive”.

As for `CC(=O)OCCC1CCCCC1`, the Potency entry is “inactive”.

Take `CCCCC(CC)COS(=O)(=O)O` (stereo not given): the Potency result is “inactive”.

Take `CC1CCc2nccnc21` (stereo not given): the Potency result is “inactive”.

As to `CC(=O)OC(C)C[N+](C)(C)C` (stereo not given), the Potency result is “inactive”.

Regarding `CC(O)Cn1cnc2c1c(=O)n(C)c(=O)n2C` (stereo not given), the Potency result was “inactive”.

`CC(=O)NCCO`: the Potency entry is “inactive”.

On to `CCCCCCCC/C=C/C(=O)O`, for which the Potency result is “inactive”.

In the case of `COc1ccc(C)cc1`, the Potency result was “inactive”.

Turning to `CC(C(=O)O)c1ccc(C(=O)c2cccs2)cc1` (stereo not given), the Potency entry was “inactive”.
